Assay outcomes from PubChem BioAssay.
FBPA Giardia inh: blocks Giardia fructose-bisphosphate aldolase activity; A8B2U2; purified Giardia FBPA; Potency, µM (top dose mostly 59.6 µM), inactives show at the top dose activity, negative = inhibition, actives largely listed as inhibitors; 290,000 tested, 0.71% active; also: potency is read from the fitted curve at half-maximal effect; nearly all actives have a fitted effect of over 55% in size
Target sequence (A8B2U2 whole entry, looked up): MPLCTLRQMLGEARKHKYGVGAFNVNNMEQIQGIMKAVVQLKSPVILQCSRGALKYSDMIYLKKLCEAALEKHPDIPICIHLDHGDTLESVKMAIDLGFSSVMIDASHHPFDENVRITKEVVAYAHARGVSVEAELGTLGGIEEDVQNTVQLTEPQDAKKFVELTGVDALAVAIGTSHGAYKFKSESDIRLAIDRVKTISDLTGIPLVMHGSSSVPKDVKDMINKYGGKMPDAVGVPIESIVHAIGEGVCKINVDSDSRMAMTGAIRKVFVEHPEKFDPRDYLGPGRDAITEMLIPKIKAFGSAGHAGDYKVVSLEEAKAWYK
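Giardia FBPA (40 nM reagent) was preincubated 10 min at RT with compound (up to 57.5 uM final), then substrate plus GAPDH/TPI/NAD/arsenate coupling system with diaphorase/resazurin was added; resorufin fluorescence (525/598 nm) was read after 20 min.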
HCMV inh: human cytomegalovirus inhibition; HFF cells, HCMV-luciferase reporter, 72 h; stronger effect = lower value; activity change, negative = inhibition, % at 57.5 µM; 410,000 tested, 4.5% active; in the data active = activity change below about -60%; inconclusive = no clear call, values can overlap the other calls; inactive = above about -39%
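HFF cells seeded 16 h at 37C, treated with compounds, infected with luciferase-reporter HCMV at MOI 1 PFU/cell; luciferase read at 72 h post infection, normalized to buffer-only and Salinomycin controls.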
Vaccinia mCherry: vaccinia inhibition (mCherry reporter) | Vaccinia virus mCherry reporter infection, fluorescence | Potency, µM (doses to about 36.5 µM), without a hit: at the top dose activity change, negative = inhibition, most hits filed as inhibitors | 310,000 tested, 0.63% active | AID 720579; calls by dose curve; tested in A549 cells; also: potency is read from the fitted curve at half-maximal effect; nearly all actives have a fitted effect of over 35% in size
FMDV inh: foot and mouth disease virus antiviral activity. FMDV antiviral cell-based qHTS. 410,000 tested, 1.2% active. Potency, µM (series often up to 57.9 µM), without a hit: at the top dose activity change, negative = inhibition, usual class: inhibitors; calls by dose curve; tested in HEK293T cells; also: read-out not given here; potency is read from the fitted curve at half-maximal effect; nearly all actives have a fitted effect of over 45% in size
HCV inhibitor: blocks hepatitis C virus. Huh7.5.1 HCVcc-Cre infection, luciferase reporter, 44 h. 340,000 tested, 3.4% active. Potency, µM (series often up to 41.8 µM), for the others: top-dose activity change, negative = inhibition, hits mostly inhibitors. AID 651820; also: potency is read from the fitted curve at half-maximal effect
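HCVcc-Cre virus at an moi near 0.5 was added right after compound to cells cultured 4 h from seeding (1,000 cells/well). Luciferase activity was determined 44 h later, 15 min after substrate addition at RT.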
VACV Venus inh: vaccinia inhibition (Venus reporter) | 330,000 tested, 0.46% active | Vaccinia virus Venus reporter expression, fluorescence | AID 720580 | Potency, µM (doses to about 36.5 µM), for the others: at the highest dose activity change, negative = inhibition, actives largely listed as inhibitors; calls by dose curve; tested in A549 cells; also: potency is read from the fitted curve at half-maximal effect; nearly all actives have a fitted effect of over 30% in size
* marks the source's active call; other numbers are inactive results; i = inactive; ? = inconclusive; · = no result given; [ ] = remark or other dose. Rows were chosen to be rich in hits. Some 7.5% of all compounds tested hit in one or more screens of this group. Unless noted, calls follow the shape of the dose curve; as a rule, active = well fitted curve in the direction sought with a large enough effect; inconclusive = small, poorly fitted or top-dose-only effect, or another doubt; inactive = no such curve, though single readings can be large; an effect the other way counts as inactive or inconclusive. % is scaled to controls: 0 for no effect and ±100 for the full control effect.

SMILES	FBPA Giardia inh	HCMV inh	Vaccinia mCherry	FMDV inh	HCV inhibitor	VACV Venus inh
CN(C)CCNC(=O)C1CC(=O)N(c2ccc(F)c(Cl)c2)C1 (centres undefined)	4%	39	·	9%	?	·
CCCCCNC(=O)C1(C)CCc2nc3cc(C)c(C)cc3n21 (centres undefined)	·	-11	·	·	·	·
O=C(CCN1C(=O)/C(=C/c2ccccc2Cl)SC1=S)N1CCOCC1	0%	-38	?	-6%	5.6µM*	?
COc1ccc(S(=O)(=O)N2Cc3ccccc3-n3nncc3C2)cc1	·	-17	i	0%	·	-16%
CCc1ccc(NC(=O)N(Cc2cn(CC)c3ccccc23)C2CCCCC2)cc1	·	-104*	-21%	60%	·	-17%
Cc1ccc(S(=O)(=O)c2ncccc2N)cc1	8%	-8	i	-11%	6%	-20%
Cn1c(=O)c2c(SCC(=O)Nc3ccc4c(c3)OCCO4)nc(CC(C)(C)C)nc2n(C)c1=O	-2%	-64*	7%	-29%	-1%	-6%
O=C(Nc1ccc(N2CCCC2)cc1)c1cccc(-c2cc3ccccc3oc2=O)c1	9%	-63*	i	0%	-4%	-4%
COc1ccc(S(=O)(=O)N2CCC[C@@H]2C(=O)N2CCC[C@H]2C(=O)NCc2ccncc2)cc1C	·	11	-11%	-19%	·	-6%
O=C(COC(=O)/C=C/c1ccccc1)NCc1ccccc1Cl	0%	1	i	-22%	12%	-6%
COc1ccc(COC[C@H](C)[C@H](O)[C@@H](C)[C@H]2OC(=O)[C@@H]2C)cc1	7%	26	i	-2%	35%	-13%
Cc1ccc(-c2nnc(N3CCN(C(=O)CN4C(=O)c5ccccc5C4=O)CC3)c3ccccc23)cc1	·	-13	·	-16%	-3%	·
O=[N+]([O-])c1nn(-c2ccccc2)n(O)c1=NCCc1ccccc1	0%	-37	-23%	9%	11µM*	?
COc1ccc(NC(=O)C2CCCN(C(=O)c3ccc(Cl)cc3)C2)cc1Cl (centres undefined)	·	-73*	·	-11%	?	·
Cc1ccc(S(=O)(=O)c2ncccc2[N+](=O)[O-])cc1	2%	-101*	-20%	20µM*	?	-30%
COc1ccc(CN(CCC#N)C(=S)NC(=O)c2ccccc2)cc1	·	-39	·	-11%	11%	-22%
COc1ccc2c(c1)C1=C(CC2)C(c2ccc(C)cc2)NC(=S)N1 (centres undefined)	-8%	?	·	-1%	11µM*	·
CN(C)S(=O)(=O)c1cccc(C(=O)OCC(=O)Nc2sccc2C(N)=O)c1	0%	35	-29%	14µM*	?	-24%
CCOc1ccccc1N=Nc1c(C)[nH]n(C(N)=S)c1=O	6%	-85*	-4%	-22%	10µM*	-4%
O=C(CSc1cn(CCNC(=O)c2cccs2)c2ccccc12)NCc1ccccc1	-2%	-33	-20%	-20%	11µM*	-12%
COC(=O)c1c(C)oc(C)c1S(=O)(=O)NCc1ccco1	2%	137	·	53%	20%	·
CCCS(=O)(=O)c1nnnn1-c1cccc(OC)c1	0%	·	-20%	28µM*	8.9µM*	-11%
CCN(CC)c1ccc(/C=C(/C#N)c2nc3ccc(C)cc3[nH]2)c(OC(C)C)c1	-9%	?	-25%	7%	2.8µM*	44%
CN(C)CCCN1c2ccccc2CCc2ccc(Cl)cc21	-15%	-67*	-13%	0%	?	-26%
COc1ccc(NC(=O)C2CCCN(S(=O)(=O)c3ccc(C)cc3)C2)cc1OC (centres undefined)	-6%	25	·	22µM*	-22%	·
SMILES	FBPA Giardia inh	HCMV inh	Vaccinia mCherry	FMDV inh	HCV inhibitor	VACV Venus inh
CC(=O)OCC(=O)[C@@]1(O)CCC2C3CC(C)C4=CC(=O)C=CC4(C)C3C(O)CC21C (some centres undefined)	-7%	·	-16%	-12%	·	-12%
C(=N\Nc1nc2ccccc2[nH]1)/c1ccccn1	?	-100*	·	10µM*	-2%	·
COc1ccc2c(c1)CC/C=C(/C)CC(CO)O2 (centres undefined)	·	0	·	·	·	·
O=C(COC(=O)c1ccc(S(=O)(=O)N2CCCCCC2)cc1)NCc1ccc(Cl)cc1	·	-15	·	-7%	5%	·
Cc1ccccc1OCC(=O)NCCCNC(=O)c1ccncc1	5%	2	-18%	-1%	19%	-2%
CC(C)NC(=O)c1ccc(COc2cc(Cl)ccc2Cl)o1	6%	9	-11%	-7%	11µM*	-2%
Fc1ccc(Nc2nc(N/N=C/c3ccco3)nc(N3CCCCC3)n2)cc1	-21%	?	-23%	16%	11µM*	?
COc1ccc(-c2cc(C(=O)N/N=C/c3ccc4c(c3)OCO4)c3ccccc3n2)c(OC)c1	4%	-7	?	-6%	?	6%
COc1ccc(OC)c(NC(=O)CN(Cc2ccc(F)cc2)C2CCCCC2)c1	-10%	-93*	-29%	?	?	-18%
O=C(/C=C\Nc1ccc2c(c1)OCO2)c1ccc(Cl)s1	-6%	70	i	?	2%	-11%
CCCC(=O)Nc1nnc(SCC)s1	-1%	-14	-10%	34%	33%	-11%
CCN(CC)c1ccc(/C=N/NC(=O)c2cccc(S(=O)(=O)N3CCOCC3)c2)cc1	-4%	47	-14%	14µM*	10µM*	-9%
COC(=O)Cc1ccc(NC(=O)c2ccc3c(c2)C(=O)N(CC2CCCO2)C3=O)cc1 (centres undefined)	·	-30	i	28µM*	-1%	-4%
O=C(COC(=O)C1CCCCC1)Nc1cc([N+](=O)[O-])ccc1F	-2%	33	·	-15%	7%	·
COc1ccc(NC(=O)c2cccc(N3C(=O)C4C5C=CC(C6CC56)C4C3=O)c2)cc1 (centres undefined)	-6%	-8	-13%	40µM*	·	-22%
COc1ccc(-n2cc(CNCCN3CCOC3=O)c(-c3ccccc3Cl)n2)cc1	5%	-7	-4%[7.34 µM]	-3%	5%	5%[7.34 µM]
CCCC(=O)C1=C(c2cccc(OC)c2)N(C(=O)CCC)n2c(C)nnc2S1	·	-95*	?	-17%	·	-24%
O=C(c1ccc(CSc2ccc(Cl)cc2)cc1)N1CCCC1	-1%	-63*	·	12%	?	·
O=c1c(-c2ccccc2)coc2cc(O)cc(O)c12	20µM*	·	-7%	22%	·	-16%
Clc1ccc(C2Nc3cccc4cccc(c34)N2)cc1Cl	-26%	29	·	9%	10%	·
O=C(CCn1nc(-c2ccccc2)c2ccccc2c1=O)NN1CCOCC1	1%	-70*	-4%	-11%	20%	5%
COc1cccc(C2(CC(=O)N3CCCOc4c(cccc4OC)C3)CC(=O)N(C)C2=O)c1 (centres undefined)	·	·	i	1%	·	-12%
O=[N+]([O-])c1cccc(-c2noc3ccccc23)c1	·	2	·	·	·	·
CC(NC(=O)c1ccccc1F)c1nnc(SCC(=O)NC2CCCC2)n1C (centres undefined)	·	-64*	i	-10%	8%	-4%
